Screens deposited in PubChem by The Scripps Research Institute Molecular Screening Center.
RTF Ca sens inh – cardiac RTF calcium desensitization | P19429+P45379 | IANBD-labeled cardiac RTF, Ca2+ fluorescence | inhibition, % at 7.15 µM | 340,000 compounds, 0.12% hits | AID 493244;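 active = inhibition above the mean inhibition of all tested compounds plus 3 SD, cut at about 17% in these data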;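 note: assay run at fixed EC70 calcium of 1.6 mM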
Bcl-xL primary – inhibitors of human Bcl-xL; 320,000 compounds, 0.7% hits; Q07817; GST-Bcl-xL / FITC-Bim BH3 peptide fluorescence polarization; inhibition, % at 10.9 µM;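 active = inhibition above the mean of all tested compounds plus 3 SD, cutoff set per campaign, cut at about 30% in these data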;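 note: 0% = DMSO wells and 100% = unlabeled Bim-BH3 peptide competitor; inhibitors lower millipolarization by displacing the labeled peptide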
GLD-1 RNA inh – GLD-1-TGE RNA interaction inhibition (C. elegans); purified GLD-1 + fluorescein TGE RNA, fluorescence polarization; inhibition, % at 5.96 µM; 320,000 compounds, 0.44% hits;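 active = percent inhibition above a per-plate cutoff, the plate mean of test compounds plus 3 SD, cut at about 30% in these data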;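 note: 0% = DMSO wells with GLD-1 and probe and 100% = wells lacking GLD-1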
Target sequence (Q17339 whole entry, looked up): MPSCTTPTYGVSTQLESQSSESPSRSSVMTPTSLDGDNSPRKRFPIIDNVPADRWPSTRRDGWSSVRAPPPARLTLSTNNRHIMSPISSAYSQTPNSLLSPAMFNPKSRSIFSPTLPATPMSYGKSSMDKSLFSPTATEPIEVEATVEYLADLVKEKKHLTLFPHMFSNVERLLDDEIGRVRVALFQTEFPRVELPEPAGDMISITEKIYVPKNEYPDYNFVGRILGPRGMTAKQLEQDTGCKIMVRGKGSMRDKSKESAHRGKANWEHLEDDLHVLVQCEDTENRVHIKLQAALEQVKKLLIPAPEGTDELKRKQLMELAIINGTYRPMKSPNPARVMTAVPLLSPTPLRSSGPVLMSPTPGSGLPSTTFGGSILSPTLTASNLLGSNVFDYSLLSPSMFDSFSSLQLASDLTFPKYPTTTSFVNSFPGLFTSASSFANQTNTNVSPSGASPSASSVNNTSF
cardiac RTF act – increases calcium sensitivity of human cardiac regulated thin filaments; P19429+P45379; IANBD-labeled TnC RTF fluorescence at EC20 calcium; 0% EC20 calcium, 100% full calcium; activation, % at 7.2 µM; 340,000 compounds, 0.24% hits;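 active = activation above the mean over all tested compounds plus 3 SD, cut at about 30% in these data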;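 note: rise in fluorescence read as greater calcium sensitivity of cardiac thin filaments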
eLon inh – E. coli protease La inhibition. inhibition, % at 7.94 µM. purified E. coli Lon protease, fluorescence polarization. 360,000 compounds, 0.42% hits. AID 602123. P0A9M0; in the data active = inhibition above about 13%, passing the limit was not always enough;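 note: 0% = enzyme with probe and DMSO and 100% = no enzyme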
* marks the source's active call; other numbers are inactive results; i = inactive; . = no result shown; + = active, no number. Shown are actives, neighbours in structure and some others; about 1.2% of the full set was active somewhere.

SMILES	RTF Ca sens inh	Bcl-xL primary	GLD-1 RNA inh	cardiac RTF act	eLon inh
CCN(CC)c1ccc2cc(-c3nnc(-c4ccncc4)o3)c(=O)oc2c1	-200	.	.	163*	i
O=S(=O)(NC1CC1)c1ccc(S(=O)(=O)N2CCCC3(CCCCC3)C2)cc1	-3	-1	2	2	-1
COc1ccc([N+](=O)[O-])cc1NC(=O)C1C2C=CC(C2)C1C(=O)O (stereo not given)	-4	16	12	-5	8
CCNc1ccccc1CP(=O)(c1ccccc1)c1ccccc1O (stereo not given)	.	+	+	.	.
CC1(C)CC(=O)C=C(NNC(=O)c2cccnc2)C1	.	19	81*	.	31
CCN(CC)S(=O)(=O)c1cccc(-c2cn3cccnc3n2)c1	0	7	7	1	-5
O=C1OCCC1Sc1nnc(-c2ccco2)o1 (stereo not given)	0	-1	-5	1	-8
CCC1c2ccc(C)n2CCN1C(=O)Nc1cc(Cl)ccc1OC (stereo not given)	-23	56*	38*	9	4
Cc1cc([N+](=O)[O-])ccc1NC(=O)c1sc2ncn(CC(=O)N3CCOCC3)c(=O)c2c1C	4	4	-5	-1	-1
O=C(O)c1ccccc1-c1ccc(/C=C/c2cc(C(F)(F)F)[nH]c(=O)n2)o1	i	.	.	727*	-141
COc1ccc(OCCNc2cc(N3CCCCC3)ccc2[N+](=O)[O-])cc1	7	3	8	2	7
COc1ccccc1CNC(=O)CN1C(=O)c2cccc(N)c2C1=O	-25	93*	103*	9	-2
Cc1ccc2cccc(NC(=S)NC(=O)c3ccccc3)c2n1	-16	5	5	4	-13
COc1ccc(-c2cc(C(=O)OC(C)C(=O)Nc3c(C)n(C)n(-c4ccccc4)c3=O)c3ccccc3n2)cc1 (stereo not given)	-4	-3	1	3	0
CN(C)c1ccc(/C=C(/C#N)C(=O)Nc2nc3c(s2)CCN(Cc2ccccc2)C3)cc1	-61	.	.	51*	i
O=C(c1ccc(Cl)cc1)C1C2C(=O)N(c3ccccc3)C(=O)C2C2CCCN21 (stereo not given)	-6	.	.	-2	6
O=C(CN1C(=O)/C(=C/c2ccco2)SC1=S)Nc1ccc(O)c(C(=O)O)c1	3	34*	-8	-12	-46
CCN(CC)c1ccc2cc(C=O)c(=O)oc2c1	-425	-43	-124	425*	-403
COc1cc(OC)c(OC)cc1/C=C1\Oc2cc(OCC(=O)N3Cc4ccccc4C[C@H]3C(=O)O)ccc2C1=O	-66	-4	-47	32*	-266
ClCc1nc2ccccc2n1Cc1ccccc1	-8	129*	57*	10	10
COc1cccc(N2CCN(C3CC(=O)N(c4ccc(F)c(Cl)c4)C3=O)CC2)c1 (stereo not given)	7	7	-7	-1	5
COc1cc(/C=N/NC(=O)CN(Cc2ccco2)S(=O)(=O)c2ccccc2)ccc1O	0	6	-2	-1	6
CCN(CC)c1ccc(/C=C2\SC(N)=NC2=O)cc1	-45	.	.	33*	-275
O=C1c2ccccc2C(=O)N1CC(O)Cn1nnc2ccccc21 (stereo not given)	-1	3	7	-1	1
COCc1ccc(C(=O)NC2CCCN(Cc3ccccc3F)C2)o1 (stereo not given)	3	36*	6	3	0
SMILES	RTF Ca sens inh	Bcl-xL primary	GLD-1 RNA inh	cardiac RTF act	eLon inh
CC12CN3CCN(CC(C3)/C1=N/NC(=O)Nc1ccccc1)C2	-5	-1	-5	-4	-3
O=C(c1ccco1)N1CCN(C(=O)c2cc(-c3ccccn3)nc3ccc(Cl)cc23)CC1	-4	40*	9	2	4
CSc1nnc(N2C(=O)C(O)=C(C(=O)c3ccco3)C2c2ccccc2)s1 (stereo not given)	-10	54*	54*	-5	-2
CCOC(=O)CCCCCC(=O)Nc1ccc2c(c1)C(=O)N([C@H](C)CO)C[C@H](C)[C@@H](CN(C)C(=O)Nc1ccc(OC)cc1)O2	-7	.	3	1	7
CCN(CC)CCCNc1nc(SC)nc2sc3c(c12)CCN(C)C3	.	71*	-28	.	.
CCOC(=O)C1C(=O)NC(SCC(N)=O)=C(C#N)C1c1ccccc1OCC (stereo not given)	-71	-21	-74	38*	-221
COc1cc(OC)c(C(=O)/C=C/c2ccc(OCc3ccccc3)c(OC)c2)c(OC)c1	3	.	.	-1	0
O=c1[nH]c(Nc2ccccc2)cc2ccccc12	-7	54*	55*	-4	-7
COCC(C)n1c(SCc2ccc(C(=O)OC)cc2)nc2ccccc2c1=O (stereo not given)	6	5	7	-8	5
CCOC(=O)COc1nc2c(c(-c3ccco3)c1C#N)CCc1ccccc1-2	.	-3	8	.	-4
COC(=O)c1ccccc1NC(=S)NC(=O)c1ccc(C)cc1	-8	-18	3	5	-6
COc1ccc(N2CCCn3c2nc2c3c(=O)n(Cc3ccc(F)cc3)c(=O)n2C)c(OC)c1	-8	.	.	14	-5
Cc1cc(/C=C2/C(=O)N(C)C(=S)N2C)ccc1N1CCCC1	-94	-46	-45	32*	-171
O=C1CC(c2ccc(S(=O)(=O)N3CCCCC3)cc2)CN1 (stereo not given)	-14	1	11	-6	2
Cn1c(NC(=O)c2ccccc2Br)cc(=O)n(C)c1=O	-1	2	2	-3	-8
CN(N=Nc1ccc([N+](=O)[O-])cc1)c1ccccc1	-8	4	9	511*	1
CCOC(=O)CNC(=O)c1c(C)nn(C)c1Cl	5	0	2	0	-1
O=C(CN1C(=O)/C(=C/c2ccco2)SC1=S)NC1CCS(=O)(=O)C1 (stereo not given)	2	44*	17	2	-8
CN(C)c1ccc(/C=C2\SC(N3CCCCC3)=NC2=O)cc1	-75	-53	-153	40*	-329
CCOCCCNC(=O)c1cn(CC)c2ccc(S(=O)(=O)N3CCC(C)CC3)cc2c1=O	-4	37*	1	-6	3
O=c1ccc2c(-c3ccccc3)c3ccc(O)cc3oc-2c1	i	106*	75*	+	.
Cc1ccc(C(C)NC(=O)c2ccc3c(c2)OCO3)cc1C (stereo not given)	-11	0	4	-3	-8
O=C(OCC(=O)N1CCN(c2ccccc2)CC1)c1ccc(Cl)cc1[N+](=O)[O-]	3	2	-1	6	-4
NC(=O)c1ccc(NC(=O)CSc2nnc(-c3ccncc3)n2Cc2ccco2)cc1	.	2	6	.	5
N#C/C(=C\c1cccc([N+](=O)[O-])c1)C(=O)NCC1CCCO1 (stereo not given)	2	61*	15	-8	6
Cc1ccn2c(CNC(C)c3cn(C)nc3C)c(C(=O)N3CCCCCC3)nc2c1 (stereo not given)	-5	1	0	-2	0
CC1=N/C(=C/c2ccco2)C(=O)O1	-3	.	.	-1	1
COc1cc2cccc(OC)c(=O)c2c(O)c1OC	-1	3	-8	-5	5
